High-throughput results (PubChem)
Marburg entry inh – qHTS for inhibitors of binding or entry into cells for Marburg Virus. 300,000 tested, 1.8% active. AID 540276, 2011. Marburg virus pseudotyped entry inhibition, cell reporter. Potency, µM (titrated, usually from 37.8 µM), without a hit: top-dose activity change, negative = inhibition, most hits filed as inhibitors; calls by dose curve; tested in HEK293 cells
HCV inh – qHTS Assay for Inhibitors of Hepatitis C Virus (HCV); Potency, µM (doses to about 41.8 µM), inactives show at the highest dose activity change, negative = inhibition, actives largely listed as inhibitors; Huh7.5.1 HCVcc-Cre infection, luciferase reporter, 44 h; 340,000 tested, 3.4% active
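A cell-based infection assay in which seeded cells (1,000 per well) receive test compound after 4 h, are inoculated with HCVcc-Cre at approximately 0.5 moi, and are incubated 44 h before luminescence detection.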
FMDV inh – High Throughput Screening for Foot and Mouth Disease Virus Antivirals; FMDV antiviral cell-based qHTS; AID 1159524, 2015; 410,000 tested, 1.2% active; Potency, µM (highest dose often 57.9 µM), without a hit: top-dose activity change, negative = inhibition, hits mostly inhibitors; calls by dose curve; tested in HEK293T cells; further: read-out not given here; nearly all actives have a fitted effect of over 45% in size
Sm TGR block – qHTS Assay for the Inhibitors of Schistosoma Mansoni Peroxiredoxins | Schistosoma mansoni thioredoxin glutathione reductase (TGR), Q962Y6 | purified TGR, DTNB reduction, TNB absorbance 405 nm | Potency, µM (series often up to 114 µM), without a hit: at the top dose activity change, negative = inhibition, usual class: inhibitors | 360,000 tested, 3% active | AID 485364, 2010; further: nearly all actives have a fitted effect of over 60% in size
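TGR 20 nM + NADPH 100 uM (dispensed conc.), cpd preinc 15 min RT; start with NADPH (500 uM addition) then DTNB (15 mM addition). Kinetic TNB absorbance, 405 nm filter. Four-parameter Hill fit across titration.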
LASV entry inh – qHTS for Inhibitors of binding or entry into cells for Lassa Virus; Lassa virus pseudotype entry inhibition, cell reporter; Potency, µM (titrated, usually from 37.9 µM), without a hit: at the top dose activity change, negative = inhibition, actives largely listed as inhibitors; 300,000 tested, 1.2% active; AID 540256, 2011; calls by dose curve; tested in HEK293 cells; further: nearly all actives have a fitted effect of over 50% in size
RE007 growth inh – qHTS Assay for Inhibitors of the HIV-1 protein Vpr | S. pombe RE007 Vpr strain, BacTiter-Glo ATP luminescence, 24 h | Potency, µM (highest dose often 92.2 µM), for inactives: top-dose activity change, negative = less growth, actives largely listed as inhibitors | 360,000 tested, 0.21% active; active means well fitted falling curve with a large enough effect; inconclusive means small, poorly fitted or top-dose-only effect; inactive means no such curve, though single readings can be large or run the other way; further: nearly all actives have a fitted effect of over 50% in size
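Fission yeast RE007 carrying one integrated HIV-1 vpr copy, seeded at OD 0.01 in PMG+AL medium with 23 nL pinned compound. Grown 24 h at 30 degrees; viability read by BacTiter-Glo luminescence after 5 min.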
The depositor's hits bear a star; ? = inconclusive; . = not tested or not shown; [ ] = another dose, or the depositor's remark. Sampled rows, rich in hits. Any-hit rate of the full collection: about 7.2%. Unless noted, the call rests on the fitted dose curve; in most records, active means well fitted curve in the direction sought with a large enough effect; inconclusive means small, poorly fitted or top-dose-only effect, or another doubt; inactive means no such curve, though single readings can be large; an effect the other way counts as inactive or inconclusive. On the % scale 0 is the no-effect control and ±100 the full control effect; potency means the concentration at half of the fitted maximal effect.

SMILES	Marburg entry inh	HCV inh	FMDV inh	Sm TGR block	LASV entry inh	RE007 growth inh
Cc1ccc(CSCC(=O)N(C)CC(=O)Nc2ccc(Br)cc2C)cc1	?	-17%	-13%	50µM*	-12%	-2%
O=C(NCc1ccccc1Cl)c1cc2cccc3c2n1CCS3	.	.	-8%	-5%	?	.
Cc1ccc(-c2cc(NC(=O)CCl)n(-c3ccccc3)n2)cc1	-25%[46.1 µM]	?	22µM*	?	-18%	?
CC(=O)Nc1ccc(S(=O)(=O)/N=C2/NC(=O)/C(=C\c3ccco3)S2)cc1	?	7%	13%	14µM*	-3%	23%
COc1ccccc1CCNCc1cc2cccc(C)c2nc1-c1cccs1	.	.	-2%	.	.	.
Cc1ccc(/C=c2\sc3n(c2=O)CN(c2cccc(Br)c2)CN=3)o1	16%	-12%	-6%	25µM*	15%	4%
COc1ccc(C2C(C#N)=C3NC(=O)c4c(sc5c4CCCCC5)N3C3=C2C(=O)CC(C)(C)C3)cc1 (configuration not stated)	?	?	-25%	-7%	23µM*	15%
Cc1ccc(-c2nnc(SCC(=O)NC3CCCC3)nc2-c2ccc(C)cc2)cc1	.	.	-16%	-17%	-2%[46.1 µM]	.
O=S(=O)(c1ccc(Cl)cc1)c1cc(O)ccc1O	.	-2%	41%	11µM*	.	-1%
COC(=O)c1ccc(C(=O)N2CCc3c(C(=O)NC(C)c4ccco4)c(OC)cc(=O)n3CC2)cc1 (configuration not stated)	.	.	18%	.	.	.
O=C(O)Cn1c2ccccc2c2ccccc21	0%	4µM*	-5%	9%	0%	6%
COCCNC(=S)N1CCN(c2nc(-c3ccc(Cl)cc3)cs2)CC1	-22%[46.1 µM]	13µM*	?	-2%	28%[46.1 µM]	-10%
CCOC(=O)N1CCC2(O)CCCCC2C1c1ccc(F)cc1 (configuration not stated)	-18%[46.1 µM]	-4%	-20%	7%	7%	-7%
O=c1[nH]cnc2c1ccn2C1OC(CO)C(O)C1O (configuration not stated)	.	1.1µM*	-14%	.	.	8%
COc1ccc(OC)c(NC(=O)C(NS(=O)(=O)c2ccc3c(c2)CCCC(=O)N3)C(C)C)c1 (configuration not stated)	.	.	-2%	0%	11%[46.1 µM]	.
CC1CCN(c2nc3ccc(C(=O)N4CCN(Cc5ccccc5)CC4)cc3s2)CC1	-2%	11µM*	?	10%	.	-10%
O=C1N/C(=N/O)S/C1=C/c1cccc([N+](=O)[O-])c1	4%[46.1 µM]	6%	11%	-12%	0%	-12%
COc1ccc(N(C(=O)c2ccncc2)S(=O)(=O)c2ccc(Cl)cc2)cc1	.	4%	0%	20µM*	.	-4%
N#CC(C#N)=C1C=CC=CN1/C(=C\c1ccco1)C(=O)c1ccc(Cl)cc1	?	?	?	1.4µM*	?	-1%
CCCCn1c(NS(=O)(=O)c2ccccc2)c(C(=O)OCC)c2nc3ccccc3nc21	4.6µM*	?	0%	-31%	?	0%
Cc1sc2ncnc(N3CCN(S(=O)(=O)c4ccccc4)CC3)c2c1C	-9%	11µM*	20µM*	0%	-12%	-4%
COc1ccc(-c2csc(NC(=O)c3ccccc3NS(=O)(=O)c3ccc(F)c(F)c3)n2)cc1	2.3µM*	2.8µM*	?	5%	3.7µM*	4%
CNCC/C=C1/c2ccccc2CSc2ccccc21	?	10µM*	-24%	-11%	?	0%
Cc1nc2ccc(S(=O)(=O)c3ccc4nc(C)[nH]c4c3)cc2[nH]1	-14%	4%	6%	0%	14%	5%
O=C(Nc1ccc2nsnc2c1)N1CCCCCC1	27%	-13%	61%	-2%	8%	-16%
SMILES	Marburg entry inh	HCV inh	FMDV inh	Sm TGR block	LASV entry inh	RE007 growth inh
O=C(Nc1cccnc1)c1ccc(-c2ccc(Cl)cc2)o1	-1%[46.1 µM]	2%	7%	32µM*	5%[46.1 µM]	3%
Cc1ccc(NC(=O)CSc2nc(=O)n(CCN3CCOCC3)c3c2CCC3)c(C)c1	.	.	-14%	-1%	23%[46.1 µM]	.
Cc1ccc(Cl)cc1NC(=O)Nc1cccs1	10µM*	1%	4%	-5%	-3%	-15%
O=c1c(C(c2ccc(Cl)cc2)c2c(O)nc3n(c2=O)CCCS3)c(O)nc2n1CCCS2	12%[46.1 µM]	17%	4%	1.8µM*	1%	2%
CCOC(=O)CSc1nc(N)c(C#N)c(-c2ccc(OC)cc2)c1C#N	-12%[46.1 µM]	-2%	-16%	0%	-2%	-4%
O=C(NC(=S)Nc1ccccc1N1CCCC1)c1ccco1	-11%[14.2 µM]	-10%	-9%	?	5%	-19%
COc1cccc(CN2CCN(Cc3ccc(OC)c(OC)c3)CC2CCO)c1 (configuration not stated)	-1%[46.1 µM]	4%	-13%	-17%	1%	-9%
Cc1cc(NC2CCCC2)n2nc(C)c(-c3ccccc3)c2n1	?	?	-10%	8%	9%[46.1 µM]	-14%
CCN(CC)CCN1CCn2c3c(c4cc(C)ccc42)CCCC31 (configuration not stated)	?	8.9µM*	-15%	0%	?	-15%
COc1cc(/C=C2/SC(=Nc3ccc(O)cc3)NC2=O)cc(OC)c1O	?	?	-10%	7%	?	6%
CSc1nnc2c(n1)OC(c1cccc(O)c1Cl)Nc1ccccc1-2 (configuration not stated)	2%[46.1 µM]	.	-7%	-13%	7%[46.1 µM]	.
O=C(/C=C/c1c(F)cccc1Cl)Nc1ncccn1	-4%	4%	23%	-9%	16%	9%
COc1cc(OC)c2c(=O)c(-c3ccccc3)coc2c1	.	.	22%	.	.	.
O=C1C(Cl)=C(N2CCC(C(=O)O)CC2)C(=O)c2ccccc21	.	-3%	35µM*	-2%	.	-24%
CCN1C(=O)[C@@H]2[C@@H](c3ccc(-c4ccc(Cl)c(Cl)c4)c(OC)c3)N3CCC[C@@]3(C(=O)OC)[C@@H]2C1=O	.	10µM*	-29%	35µM*	.	-20%
Cc1sc2nc3c4ccccc4c(NCc4ccco4)nn3c(=O)c2c1C	12%	-6%	70%	50µM*	?	0%
